Data: ChEMBL document CHEMBL1157539, “Thousands of chemical starting points for antimalarial lead identification” (Nature, 2010)

Tests used:
Assay type in all cases: functional
Plasmodium falciparum [1] = assay: GSK_TCMDC: Inhibition of Plasmodium falciparum 3D7 in whole red blood cells, using parasite LDH activity as an index of growth. Test compounds present at 2uM
Plasmodium falciparum [2] = assay: GSK_TCMDC: Inhibition of Plasmodium falciparum Dd2 in whole red blood cells, using parasite LDH activity as an index of growth. Test compounds present at 2uM
HepG2 = assay: GSK_TCMDC: Percent inhibition of human HepG2 cell line. Test compounds present at 10uM.

Row | Structure (SMILES) | Inhibition (Plasmodium falciparum [1]) | Inhibition (Plasmodium falciparum [2]) | Inhibition (HepG2)
1 | COc1ccc2nccc([C@H](O)CN3CCC(NCc4ccc5c(c4C)OCCO5)CC3)c2n1.Cl | 94% | 6% | 26%
2 | CCOc1cc(C)ccc1C1CCN(CCCCNC(=O)c2ccc(-c3ccc(C(F)(F)F)cn3)cc2)CC1.Cl | 99% | 45% | 55%
3 | Cc1noc(C)c1-c1ccc2c(Nc3ccccc3C(C)(C)C)c(C(=O)NC3CCCC3)cnc2c1.Cl | 93% | 79% | 27%
4 | O=C(CCCCCNC(=O)c1ccc(O)c(-c2cccc(C(F)(F)F)c2)c1)NCCN1CCCCC1 | 99% | 0% | 0%
5 | O=C(Nc1cccc(CCNCc2ccccc2)c1)Nc1cccc2ccccc12.O=C(O)C(F)(F)F | 100% | 8% | 13%
6 | Cl.N=C(N)c1cc(Br)cc(NC(=O)Nc2cc(Br)cc(C(=N)N)c2)c1 | 93% | 76% | 0%
7 | CC(=O)Nc1ccc(CN2CCC(CNC(=O)c3cc(-c4cccc(C(F)(F)F)c4)cs3)C2)cc1.O=C(O)C(F)(F)F (configuration not stated) | 97% | 3% | 24%
8 | Cl.Nc1ccnc2ccc(OCCCCCCc3ccccc3)cc12 | 100% | 99% | 96%
9 | CCN(CC)CCN(Cc1ccc(-c2ccc(C(F)(F)F)cc2)cc1)C(=O)Cn1c(CCc2ccc(F)c(C#N)c2)nc(=O)c2ccccc21.O=C(O)C(O)C(O)C(=O)O | 98% | 55% | 18%
10 | CSC1=NC(C)(C)CC2(CC(c3cccc(C)c3)c3cc(Cl)c(O)cc3O2)N1 (configuration not stated) | 100% | 73% | 0%
11 | c1ccc2c(CNc3ccnc(NCc4cccc5ccccc45)n3)cccc2c1 | 99% | 71% | 51%
12 | CCNc1cc(C)nc(Nc2ccc(NC(=O)c3cccs3)cc2)n1 | 100% | 50% | 21%
13 | Cc1cccc(C(O)CNc2ccnc(Nc3cccc(-c4csc(C)n4)c3)n2)c1 (configuration not stated) | 99% | 88% | 29%
14 | Cc1cccc(-c2ccc3c(c2)CC(NCc2cccc(-n4ccnc4)c2)C3)c1 (configuration not stated) | 100% | 49% | 11%
15 | N#Cc1ccc(C(=O)Nc2ccc(-c3cccc(CN4CCCC4)c3)cc2)cc1.O=C(O)C(F)(F)F | 89% | 1% | 17%
16 | Cc1cc(N[C@@H](Cc2ccccc2)C(=O)NCc2cccs2)nc(NCC2CCCCC2)n1.O=C(O)C(F)(F)F | 100% | 92% | 0%
17 | Cc1cc(N)nc2ccc(-c3ccc(CCN)cc3)cc12 | 100% | 48% | 31%
18 | COCCCC1C(=O)OC2CCCC21 (configuration not stated) | 93% | 85% | 0%
19 | COc1cc(NC(=O)c2sc(-c3ccc(Cl)cc3)cc2NC(=O)c2ccncc2)ccc1OCCN1CCCC1 | 100% | 100% | 100%
20 | Cc1[nH]c(C)c(-c2ccc(-c3ccc(Cl)cc3)cc2)c(=O)c1Cl | 96% | 96% | 0%
21 | N#Cc1c(N)nc(SCC(=O)Nc2cc(C(F)(F)F)ccc2Cl)c(C#N)c1-c1cccs1 | 90% | 96% | 23%
22 | CC1(C)CCCC(=Cc2ccc(Br)cc2)C1(O)Cn1ccnc1 (configuration not stated) | 99% | 69% | 7%
23 | CCCN1CCN(c2cc(NCC)c3c4c(onc24)-c2ccccc2C3=O)CC1 | 96% | 11% | 4%
24 | O=C(/C=C/c1ccc(Cl)c(Cl)c1)NCCCCCN1CCC(n2c(=O)[nH]c3ccccc32)CC1 | 97% | 0% | 38%
25 | Cl.O=S(=O)(Nc1ccc2nccc(N3CCNCC3)c2c1)c1ccc2oc3ccccc3c2c1 | 100% | 2% | 16%
26 | CCCCCCn1c(Sc2ccc(C#N)c([N+](=O)[O-])c2)nnc1-c1ccc(N(C)C)cc1 | 92% | 25% | 0%
27 | CCn1cnc2c(N3CCCS3(=O)=O)cc(C(=O)N[C@@H](Cc3ccccc3)[C@H](O)CNC(C)(C)c3cccc(C(F)(F)F)c3)cc21 | 99% | 97% | 9%
28 | Cc1ccc(S(=O)(=O)N2CCN(C(=O)c3cc(-c4ccccc4)n[nH]3)CC2)cc1 | 91% | 88% | 0%
29 | CN1C(=CC(=O)NC(=O)c2ccccc2)C(C)(C)c2ccccc21 | 93% | 89% | 0%
